# MARV entry inh – inhibitors of Marburg virus binding or cell entry; Marburg virus pseudotyped entry inhibition, cell reporter; Potency, µM (series often up to 37.8 µM), without a hit: top-dose activity change, negative = inhibition, most hits filed as inhibitors; 300,000 compounds, 1.8% hits; AID 540276; calls by dose curve; tested in HEK293 cells; also: potency is read from the fitted curve at half-maximal effect
# HCV inhibitor – inhibitors of hepatitis C virus infection; Huh7.5.1 HCVcc-Cre infection, luciferase reporter, 44 h; Potency, µM (top dose mostly 41.8 µM), inactives show at the highest dose activity change, negative = inhibition, hits mostly inhibitors; 340,000 compounds, 3.4% hits; active = well fitted inhibition curve with a large enough effect; inconclusive = small, poorly fitted or top-dose-only effect, or another doubt; inactive = no such curve, though single readings can be large or run the other way; also: potency is read from the fitted curve at half-maximal effect
#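 Antiviral activity was scored by luciferase reporter output from cells infected with HCVcc-Cre (~0.5 moi) in presence of compound, 44 h infection period, cells seeded 1,000/well 4 h prior.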
# Lassa entry inh – inhibitors of Lassa virus binding or cell entry | Potency, µM (doses to about 37.9 µM), without a hit: top-dose activity change, negative = inhibition, usual class: inhibitors | 300,000 compounds, 1.2% hits | Lassa virus pseudotype entry inhibition, cell reporter; calls by dose curve; tested in HEK293 cells; also: potency is read from the fitted curve at half-maximal effect; nearly all actives have a fitted effect of over 50% in size
# HCMV antiviral – inhibitors of human cytomegalovirus | 410,000 compounds, 4.5% hits | AID 1259415 | HFF cells, HCMV-luciferase reporter, 72 h; active compounds read low | activity change, negative = inhibition, % at 57.5 µM; in the data active = activity change below about -60%; inconclusive = no clear call, values can overlap the other calls; inactive = above about -39%
#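 Cell-based, HFFs, 1000 cells/well, 16 h 37C; cpds in DMSO + HCMV-luc, MOI 1 PFU/cell; 72 h 37C; OneGlo luminescence after 5 min RT; norm. to buffer vs Salinomycin 10uM.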
# FMDV antiviral – blocks foot and mouth disease virus; FMDV antiviral cell-based qHTS; Potency, µM (top dose mostly 57.9 µM), for inactives: at the top dose activity change, negative = inhibition, hits mostly inhibitors; 410,000 compounds, 1.2% hits; AID 1159524; calls by dose curve; tested in HEK293T cells; also: read-out not given here; potency is read from the fitted curve at half-maximal effect; nearly all actives have a fitted effect of over 45% in size
# * hit, by the source's call; ? = inconclusive; nt = not tested or not shown; ! = not active in a repeat; [ ] = another dose, or the depositor's remark. Sampled rows, rich in hits. Any-hit rate of the full collection: about 7.9%. % is scaled to controls: 0 for no effect and ±100 for the full control effect.
SMILES,MARV entry inh,HCV inhibitor,Lassa entry inh,HCMV antiviral,FMDV antiviral
CCOc1cc(C)c(S(=O)(=O)Nc2ccc(F)cc2)cc1C,-28.8%,?,5.2%,-62.1*,21.5%
CCOC(=O)C(=N/O)/C(C)=N/NC(=O)C(=O)Nc1ccc(Cl)cc1,nt,11.2µM*,nt,-37.3,?
Cc1cc2cc(CCNC(=O)C(=O)c3c[nH]c4ccccc34)c(=O)[nH]c2cc1C,?,-17.6%,12.6µM*,-14.2,1.0%
CN(C)c1ccc(NS(=O)(=O)c2ccc(-c3csnn3)cc2)cc1,?,?,?,-65.5*,6.4%
COC(=O)[C@@H]1CCCN1Cc1ccc2c(c1)CN(Cc1coc3ccc(C)cc3c1=O)CCO2,nt,nt,nt,nt,-9.2%
COc1ccc(OCc2cc(C(=O)NCCN3CCCc4ccccc43)no2)c(Cl)c1,-24.9%,11.2µM*,?,25.0,-18.1%
COc1cccc2c1C1COC3C4CC(C(=O)O)C(C(C2)N13)N4C (stereo unspecified),?,?,?,-96.0*,-13.9%
CCOC(=O)C(O)(c1ccc(N(CC)C(=O)OC)cc1)C(F)(F)F (stereo unspecified),-7.8%,-8.8%,?,14.7,-3.7%
O=C(Nc1ccccc1C(F)(F)F)c1ccc2oc(=O)c(S(=O)(=O)c3ccc(F)cc3)cc2c1,2.0%[46.1 µM],nt,-12.2%[46.1 µM],-1.9,28.2µM*
CS(=O)(=O)N(CC(=O)NC1CC2CCC1C2)c1cccc(C(F)(F)F)c1 (stereo unspecified),-16.5%,8.7%,-18.6%,-103.0*,-6.7%
CCC(C)c1ccc(O)c(NC(=S)NC(=O)c2cccs2)c1 (stereo unspecified),nt,nt,nt,-20.0,0.0%
COC(=O)c1ccc2nc(Nc3nc4c(F)cc(F)cc4s3)sc2c1,7.31µM*,2.3%,3.16µM*,-70.4*,0.251µM*
CCNc1ncc2nc(-c3cccs3)c(=O)n(CCc3ccccc3)c2n1,nt,nt,nt,nt,-19.7%
CC/C(=C(\c1ccc(O)cc1)c1ccc(OCCN(C)C)cc1)c1ccccc1,nt,?,nt,-66.8*,-13.9%
CC(C)c1ccc2occ(CC(=O)N(Cc3ccc(F)cc3)C3CCS(=O)(=O)C3)c2c1 (stereo unspecified),-26.9%[46.1 µM],nt,0.6%[46.1 µM],-64.5*,-23.8%
COC(=O)c1ccc(COc2cc(C)ccc2C)o1,nt,14.6%,nt,9.3,58.9%
COc1ccc(CN2CCCC(c3nc(-c4ccncc4)ncc3-c3ccccc3C)C2)c(OC)c1 (stereo unspecified),nt,nt,nt,nt,-7.9%
CCN(C(=O)COC(=O)c1cc(-c2cccs2)nc2ccccc12)C1CCS(=O)(=O)C1 (stereo unspecified),1.1%[46.1 µM],11.2µM*,16.4%[46.1 µM],3.4,0.0%
COC1C(O)C(CO)OC1n1c(Br)nc2c(=O)[nH]c(N)nc21 (stereo unspecified),nt,nt,nt,nt,-4.1%
CC(C)C[C@H](CO)Nc1nc(Nc2cccc(Cl)c2)c2ncn(C(C)C)c2n1,nt,?,nt,-25.8,24.1%
COc1ccc(/C=C2\SC(=S)N(CCCC(=O)NNC(=O)c3ccccc3O)C2=O)cc1,?,?,2.24µM*,-75.2*,4.47µM*
C/C(=N\Nc1cccc([N+](=O)[O-])c1)c1cc(F)ccc1O,nt,10µM*,nt,-26.8,21.2%
C=CCn1c(C)csc1=Nc1ccc(C(C)=O)cc1,-11.9%[46.1 µM],17.3%,-18.2%,-21.3,42.6%
O=C(c1c[nH]c2ccccc12)C(Cl)c1ccccc1 (stereo unspecified),nt,-28.2%,nt,-100.1*,?
C#CCn1c(=NC(=O)c2ccc(Cl)s2)sc2cccc(OC)c21,nt,-4.4%,nt,4.8,14.0%
SMILES,MARV entry inh,HCV inhibitor,Lassa entry inh,HCMV antiviral,FMDV antiviral
CCc1ccc2nc(Nc3ccc(OC)cc3OC)c(C#N)cc2c1,-4.6%,3.55µM*,20.4%[46.1 µM],-7.5,12.6%
COc1ccc(NS(=O)(=O)c2ccc3oc(Nc4ccc5c(c4)OCCO5)nc3c2)cc1,-13.9%,3.98µM*,?,-84.7*,7.6%
COc1ccc(/C=C/C(=O)OCC(=O)Nc2ccc3c(c2)OCO3)cc1,nt,-1.3%,nt,-37.7,9.3%
Cc1cccc(C)c1OCCn1c(CCNC(=O)C2CCCCC2)nc2ccccc21,?,nt,-17.4%[46.1 µM],60.3,-15.0%
COc1cc(Br)cc(/C=C/c2ccc3cccc(O)c3n2)c1OC,nt,-11.4%,nt,-16.9,-18.7%
CC1(C)[C@H]2CC[C@]1(C)[C@H](OC(=O)CC(=O)O)C2,-1.7%,nt,nt,nt,nt
CCN(CC)C(=O)c1cc(S(=O)(=O)N2CCCCC2)c[nH]1,nt,-14.7%,nt,-0.1,-13.6%
Cc1ccc(N(C)S(=O)(=O)c2nnc(NC(=O)CC(C)C)s2)cc1,nt,nt,6.1%[46.1 µM],55.5,1.0%
O=C(CN1C(=O)c2ccccc2S1(=O)=O)Nc1ccc(S(=O)(=O)Nc2ncccn2)cc1,?,24.7%,2.0%,-10.4,-8.5%
COc1ccc(C(=O)Nc2ccc3c(c2)C(=O)NC3=O)cc1,nt,-6.0%,nt,25.4,-1.0%
C/C(=N\NC(=O)c1nnn(-c2nonc2N)c1CN(C)c1ccccc1)c1cccs1,nt,-16.3%,nt,0.0,3.5%
Cc1cccc(CC2C(=O)Nc3ccccc32)c1 (stereo unspecified),?,nt,6.1%[46.1 µM],-70.0*,-4.0%
COc1ccc(S(=O)(=O)Nc2cc(Sc3ncn[nH]3)c(O)c3ccccc23)cc1,nt,31.6µM*,nt,-77.6*,nt
COc1cc2c(-c3ccc4[nH]ccc4c3)c(-c3ccc(C#N)cc3)oc(=O)c2cc1OC,-1.0%,11.2µM*,nt,-25.1,-10.0%
COc1cc(NC(=O)c2cc([N+](=O)[O-])ccc2NC(=O)CNC2CCCCC2)cc(OC)c1,-15.5%[46.1 µM],?,-8.9%,15.3,-6.3%
O=C(NNC(=O)c1ccccc1Br)c1ccncc1,nt,3.4%,nt,-64.6*,8.6%
CC(=O)C[C@@H](O)CC(=O)[C@@H]1OC(=O)[C@@H](C)C/C=C\Cc2ccccc21,nt,14.3%,nt,3.9,-19.1%
Cc1cccc(OCCNc2ccc(C(F)(F)F)cc2[N+](=O)[O-])c1,-0.7%,24.8%,?,-19.6,56.1%
COc1cc(OC)c(NC(=O)Nc2ccc3c(c2)N(C)C(=O)c2ccccc2S3)cc1Cl,10µM*,nt,-23.8%[46.1 µM],1.4,12.0%
CCOc1cc(/C=N/NC(=O)Cc2ccc(C(F)(F)F)cc2[N+](=O)[O-])c(Br)cc1OC,-7.8%[46.1 µM],?,-16.7%,-20.5,-23.5%
CN1C(=O)/C(=C/c2ccc3c(c2)OCO3)N=C1c1ccccc1,-15.1%,-1.9%,1.0%,-100.8*,18.4%
CN[C@@H]1C[C@H](c2ccc(Cl)c(Cl)c2)c2ccccc21,4.61µM*,nt,nt,nt,?
COc1ccccc1NC(=O)CSc1nnnn1-c1ccccc1F,nt,-0.7%,nt,-33.5,-12.5%
CC12CC[C@H]3[C@@H](CCC4(O)C[C@H](O)CCC34/C=N/NC(=O)c3ccc(O)cc3)C1(O)CCC2C1=CC(=O)OC1 (stereo partly specified),nt,0.3%,nt,-22.1,-21.3%
COc1ccc(CNC(=O)/C=C/c2ccccc2[N+](=O)[O-])cc1,nt,0.9%,nt,9.1,15.3%
Nc1nc(NCC2CCCO2)nc(Nc2ccccc2)c1[N+](=O)[O-] (stereo unspecified),-0.1%,-18.7%,-17.6%,-16.6,0.0%
CCOc1ccc2oc(C(=O)NC3CC(C)(C)NC(C)(C)C3)c(C)c2c1,?,12.6µM*,-13.2%,-4.2,-4.9%
